Screening results: PubChem BioAssay, National Center for Advancing Translational Sciences (NCATS)
An excerpt weighted towards active compounds, which were near 18% of everything screened.
GCN5L2 inh: qHTS Assay for Inhibitors of GCN5L2 | Potency, µM (titrated, usually from 58.9 µM), hits mostly inhibitors | 390,000 tested, 0.21% active | Histone acetyltransferase KAT2A (Homo sapiens), Q92830 | GCN5L2 HAT assay, ThioGlo1 CoA-SH fluorescence | AID 504327, 2011
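GCN5L2 (20nM final) in 50mM HEPES, 0.1mM EDTA pH 7.5, 0.01% Tween-20 was preincubated 15 min at room temperature with compound, then given ThioGlo1 (50uM), H3(1-25) peptide (75uM) and acetyl-CoA (70uM); CoA-thiol fluorescence (Ex340/Em540) was read at 0 and 20 min.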
PLK1 PBD inh: qHTS for Inhibitors of PLK1-PDB (polo-like kinase 1 - polo-box domain): Primary Screen | Serine/threonine-protein kinase PLK1 (Homo sapiens), P53350 | Plk1 PBD binding of FITC phosphopeptide, fluorescence polarization | Potency, µM, usual class: inhibitors | 360,000 tested, 2.8% active | AID 720504, 2013; note: series mostly up to about 57 µM; nearly all actives have a fitted effect of over 65% in size
TDP1 cell CPT: qHTS for Inhibitors of human tyrosyl-DNA phosphodiesterase 1 (TDP1): qHTS in cells in presence of CPT; chicken DT40 Tdp1-/-;hTDP1 cells + 20 nM CPT, ATP luminescence, 48 h; Potency, µM (top dose mostly 46.2 µM), usual class: inhibitors; 420,000 tested, 12% active; note: nearly all actives have a fitted effect of over 55% in size
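Cell growth measured by CellTiter-Glo luminescence after a minimum 48 h, 37 C compound exposure with 20 nM CPT in Tdp1-knockout DT40 cells stably expressing hTDP1, seeded 400/well; qHTS titration format.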
TDP1 cell noCPT: qHTS for Inhibitors of human tyrosyl-DNA phosphodiesterase 1 (TDP1): qHTS in cells in absence of CPT | Potency, µM (top dose mostly 46.2 µM), actives largely listed as inhibitors | DT40 Tdp1-/- hTDP1 cells, no CPT, ATP luminescence, 48 h | AID 686978, 2013 | 420,000 tested, 15% active; note: nearly all actives have a fitted effect of over 55% in size
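Growth kinetics read by CellTiter-Glo luminescence after ≥48 hr at 37 °C. Cells: DT40 Tdp1-/- stably carrying human TDP1, 400 per well, compound exposure in the absence of CPT (DMSO vehicle).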
VDR inhibitor: Inhibitors of the vitamin D receptor (VDR): qHTS | AID 504847, 2011 | Vitamin D3 receptor (Homo sapiens), P11473 | 400,000 tested, 0.93% active | Potency, µM, actives largely listed as inhibitors | VDR-SRC2-3 peptide fluorescence polarization, 2 h
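FP read-out; VDR + SRC2-3 coactivator peptide; 23 nl compound by pintool; 2 h RT incubation; reagents held at 4 deg C, protected from light.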
TDP1 inh: qHTS Assay for Inhibitors of Tyrosyl-DNA Phosphodiesterase (TDP1); Tyrosyl-DNA phosphodiesterase 1 (Homo sapiens), Q9NUW8; recombinant TDP1, AlphaScreen DNA substrate cleavage; Potency, µM (doses to about 130 µM), actives largely listed as inhibitors; 350,000 tested, 0.28% active; note: nearly all actives have a fitted effect of over 40% in size
Target sequence (Q9NUW8 whole entry, looked up): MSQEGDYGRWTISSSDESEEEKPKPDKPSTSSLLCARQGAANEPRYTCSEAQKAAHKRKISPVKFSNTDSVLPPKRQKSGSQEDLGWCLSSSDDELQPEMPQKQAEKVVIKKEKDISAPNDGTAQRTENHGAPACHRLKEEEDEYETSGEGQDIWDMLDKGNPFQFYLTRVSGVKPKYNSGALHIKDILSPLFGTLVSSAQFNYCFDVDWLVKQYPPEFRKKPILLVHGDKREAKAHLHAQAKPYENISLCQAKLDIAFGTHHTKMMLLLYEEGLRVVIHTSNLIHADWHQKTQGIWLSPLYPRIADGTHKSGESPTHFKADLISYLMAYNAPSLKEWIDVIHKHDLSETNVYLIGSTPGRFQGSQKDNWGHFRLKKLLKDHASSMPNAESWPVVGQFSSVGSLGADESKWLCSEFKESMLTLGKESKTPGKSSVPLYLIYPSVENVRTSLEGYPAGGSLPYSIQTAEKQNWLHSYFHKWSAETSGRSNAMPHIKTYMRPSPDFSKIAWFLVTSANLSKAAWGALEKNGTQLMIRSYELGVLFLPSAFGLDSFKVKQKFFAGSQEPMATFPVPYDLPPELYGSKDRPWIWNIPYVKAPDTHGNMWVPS
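Recombinant human Tdp1 (E. coli-expressed, 1 nM final) preincubated with compounds 15 min at room temperature, then 5'-biotin/3'-phosphotyrosine-FITC DNA substrate (15 nM final) added for 5 min. AlphaScreen beads (10 ug/ml final) added 10 min; cleavage lowers signal.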
Hits are given with their value; n = inactive; u = inconclusive; x = not tested or not shown; [ ] = remark or other dose. Calls come from the whole dose curve; as a rule, active = well fitted curve in the direction sought with a large enough effect; inconclusive = small, poorly fitted or top-dose-only effect, or another doubt; inactive = no such curve, though single readings can be large; an effect the other way counts as inactive or inconclusive.

SMILES | GCN5L2 inh | PLK1 PBD inh | TDP1 cell CPT | TDP1 cell noCPT | VDR inhibitor | TDP1 inh
COc1ccc(-c2cn3cccnc3n2)cc1NC(=O)c1ccccc1C(F)(F)F | n | x | n | n | n | n
COc1ccc(N2C(=O)c3ccccc3C2O)cc1 (configuration not stated) | n | n | n | n | n | x
CCOC(=O)c1ccccc1NC(=O)COC(=O)CC(C)(C)CC1=NS(=O)(=O)c2ccccc2N1 | n | x | u | u | n | n
COc1cc2c(cc1OC)CN(C(=O)CCC(=O)c1ccc(F)cc1)CC2 | n | n | 18µM | 12µM | n | n
O=C(NCc1ccccc1Cl)c1ccc2c(c1)N(Cc1ccccc1)C(=O)CS2 | n | x | 23µM | u | n | n
Cc1csc(SCC(=O)NCc2ccccc2)n1 | n | n | n | n | n | n
CC(=O)c1ccc(NC(=O)C2CCN(S(=O)(=O)c3cccs3)CC2)cc1 | n | n | u | u | n | n
O=[N+]([O-])c1cc([N+](=O)[O-])c(Oc2cncc(Cl)c2)cc1NC1CCCCCCC1 | n | u | 23µM | 15µM | n | x
O=C(NCc1ccccc1Cl)C1CCN(S(=O)(=O)c2ccc3c(c2)CCCN3C(=O)C2CCC2)CC1 | n | x | 15µM | 15µM | n | n
Cc1cc(C)c(S(=O)(=O)NCCc2cc3c(C)ccc(C)c3[nH]c2=O)c(C)c1 | n | x | 7.3µM | 3.7µM | n | n
Cc1sc2nc(CSc3nnnn3-c3ccc(Cl)cc3)[nH]c(=O)c2c1C | n | n | u | 16µM | n | n
O=C(NCc1ccc(OC(F)(F)F)cc1)c1ccc2c(c1)S(=O)(=O)c1ccccc1C2=O | x | n | 23µM | 15µM | n | x
Cc1ccc(CNC(=O)c2ccc([N+](=O)[O-])o2)cc1 | n | n | 16µM | u | n | n
CCOc1cc(NC(=S)Nc2ccccc2)c(OCC)cc1NC(=O)c1ccccc1 | u | n | 18µM | 26µM | n | n
Cc1oc(-c2cc(F)ccc2F)nc1CN(C)Cc1ccc2nccnc2c1 | n | n | u | 16.4µM | n | n
S=C1NCN(Cc2cccnc2)CN1 | n | n | n | n | n | n
Cc1ccc(CS(=O)Cc2ccc(C(=O)N3CCN(C4CCCCC4)CC3)o2)cc1 (configuration not stated) | n | n | n | n | n | n
CCOC(=O)c1cc2c(=O)n3ccccc3nc2n(Cc2ccco2)c1=NC(=O)c1ccc(C)c(C)c1 | n | x | n | u | n | n
O=C1CC(SC(=S)C2CCCC2=O)C(=O)N1 (configuration not stated) | x | 13.4µM | u | u | x | x
COc1ccc(CN(C)C(=O)CCN(c2ccccc2)S(=O)(=O)c2ccc(C)cc2)c(OC)c1 | n | n | 21µM | 23µM | n | n
CCOC(=O)N1CCN(C(=O)c2cn(CCOC)c(=O)c3c2c2ccccc2n3C)CC1 | n | n | n | n | n | n
O=C(NC1CCCCC1NC(=O)c1ccco1)c1ccco1 (configuration not stated) | n | n | n | n | n | n
CNc1cnn(-c2ccccc2)c(=O)c1Cl | n | 11µM | u | u | n | n
COc1cc(Cl)c(C)cc1NC(=O)C(OC(=O)CNC(=O)c1ccccc1)c1ccccc1 (configuration not stated) | x | x | x | x | x | n
COc1ccc(OCc2cc(C(=O)NC3Cc4ccccc4C3)no2)c(Cl)c1 | u | n | 3.3µM | 3.7µM | n | n
SMILES | GCN5L2 inh | PLK1 PBD inh | TDP1 cell CPT | TDP1 cell noCPT | VDR inhibitor | TDP1 inh
Cc1csc2nc(-c3cccc(NC(=O)c4ccccc4F)c3)cn12 | n | x | u | u | n | n
COc1cccc(Cn2c(=O)sc3ccccc3c2=O)c1 | n | n | n | n | n | n
CCS(=O)(=O)n1nc(-c2ccccc2)nc1SC | n | n | n | n | n | n
O=C(COC(=O)/C=C/c1ccccc1)Nc1ccc(Cl)cn1 | n | n | n | n | n | n
COCCn1c(SCC(=O)c2ccc(F)cc2)nc2cc(C(=O)NC3CCCC3)ccc2c1=O | n | x | n | n | n | n
Cc1ccc(-n2c(C)cc(C(=O)COC(=O)c3ccc[nH]c3=O)c2C)cc1 | n | n | n | u | n | n
CC(C)(C)c1ccc(S(=O)(=O)N2CCC(c3ccncc3)CC2)cc1 | n | x | 13µM | 8.2µM | n | n
O=C(Nc1ccc(C(F)(F)F)cn1)Nc1cccs1 | n | n | n | n | n | n
Cc1cccc(Cc2c(C)nc3c(-c4ccccc4)c(C)[nH]n3c2=O)c1 | n | x | 5.8µM | 3.7µM | n | n
c1ccc(-c2nc3ccccn3c2NCc2ccc3c(c2)OCO3)cc1 | u | n | n | n | n | n
Cc1cc(C)c(C(=O)C2OC(=O)C(C)(C)C(=O)C2(C)C)c(C)c1 (configuration not stated) | n | n | n | n | n | n
Cc1ccc(C(=O)N/C(=C/c2ccc(-c3cc(C(F)(F)F)ccc3Cl)o2)C(=O)NCc2cccnc2)cc1 | n | n | u | 23µM | n | n
COc1cccc(/C=C/C(=O)Nc2ccc(N3CCOCC3)cc2)c1OC | n | n | n | u | n | n
CCCc1nnc(-c2cc(OC)c(OC)c(OC)c2)o1 | n | n | u | n | n | n
COc1ccc2c(c1)C(=O)CC2 | x | x | n | n | x | x
CCOC(=O)c1c(C)[nH]c(CCC(=O)Nc2ccccc2C(F)(F)F)c1C | n | x | u | u | n | n
COc1ccc2c(c1)c[n+](C)c1c3cc(OC)c(OC)cc3ccc21 | x | 11.9µM | 1.16µM | 1.16µM | x | x
Cc1ccc2nc(-c3ccc(C)s3)c(Nc3ccc4c(c3)OCCO4)n2c1 | n | x | 23µM | u | n | n
Cc1cccc(N2C(=O)/C(=C/c3cccnc3)SC2=S)c1 | n | n | u | n | n | x
Cc1ccc(C2=NN(CC(=O)NC(C)c3ccccc3)C(=O)CC2)cc1 (configuration not stated) | n | x | n | n | n | n
COc1ccc(C2=CC(c3ccc(F)cc3)n3ncc(C(=O)Nc4ccc(C)cc4)c3N2)cc1 (configuration not stated) | n | x | u | u | n | n
NC(=O)C1CCN(Cc2ccc(OCc3ccccc3)cc2)CC1 | n | n | n | n | n | x
